PubChem BioAssay (NCATS)
Inconclusive results are not listed. The source made the active and inactive calls. The call rests on the fitted dose curve; in most records, active means well fitted curve in the direction sought with a large enough effect; inconclusive means small, poorly fitted or top-dose-only effect, or another doubt; inactive means no such curve, though single readings can be large; an effect the other way counts as inactive or inconclusive.

Assays:
[1] = molecular target: Rap guanine nucleotide exchange factor 3 (Homo sapiens) (UniProt O95398); test: Confirmatory qHTS for agonist of cAMP-regulated guanine nucleotide exchange factor 3 (EPAC1) (AID 1645881);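 further: EPAC1 catalysed release of BODIPY-GDP from Rap1B seen as fluorescence loss; nearly all actives have a fitted effect of over 75% in size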
[2] = molecular target: Rap guanine nucleotide exchange factor 4 (Homo sapiens) (UniProt Q8WZA2); test: Confirmatory qHTS for agonist of cAMP-regulated guanine nucleotide exchange factor 4 (EPAC2) (AID 1645884);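 further: nucleotide exchange releases bodipy-GDP from Rap1 and this lowers its fluorescence; nearly all actives have a fitted effect of over 65% in size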
[3] = molecular target: Rap guanine nucleotide exchange factor 3 (Homo sapiens) (UniProt O95398); test: Counterscreen qHTS for antagonist of cAMP-regulated guanine nucleotide exchange factor 3 (EPAC1) (AID 1645888);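 further: fluorescence loss as bound BODIPY-GDP is released from Rap1B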
Procedure, shortened: (§1)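 Rap1B-BODIPY-GDP 250 nM + GDP 50 uM; cpds 7-pt, final 9.74 nM–152 uM (activator mode) or from 7.32 nM upwards (inhibitor mode); RT; FI 480/540 nm at 5 and 30 min, then ± cAMP, reread.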

[4] = molecular target: Rap guanine nucleotide exchange factor 3 (Homo sapiens) (UniProt O95398); test: Counterscreen qHTS for agonist of cAMP-regulated guanine nucleotide exchange factor 3 (EPAC1) (AID 1645889); further: nearly all actives have a fitted effect of over 40% in size
Procedure, shortened: as §1

Measured: Potency

Rap guanine nucleotide exchange factor 4 (Homo sapiens), sequence (Q8WZA2 whole entry, looked up): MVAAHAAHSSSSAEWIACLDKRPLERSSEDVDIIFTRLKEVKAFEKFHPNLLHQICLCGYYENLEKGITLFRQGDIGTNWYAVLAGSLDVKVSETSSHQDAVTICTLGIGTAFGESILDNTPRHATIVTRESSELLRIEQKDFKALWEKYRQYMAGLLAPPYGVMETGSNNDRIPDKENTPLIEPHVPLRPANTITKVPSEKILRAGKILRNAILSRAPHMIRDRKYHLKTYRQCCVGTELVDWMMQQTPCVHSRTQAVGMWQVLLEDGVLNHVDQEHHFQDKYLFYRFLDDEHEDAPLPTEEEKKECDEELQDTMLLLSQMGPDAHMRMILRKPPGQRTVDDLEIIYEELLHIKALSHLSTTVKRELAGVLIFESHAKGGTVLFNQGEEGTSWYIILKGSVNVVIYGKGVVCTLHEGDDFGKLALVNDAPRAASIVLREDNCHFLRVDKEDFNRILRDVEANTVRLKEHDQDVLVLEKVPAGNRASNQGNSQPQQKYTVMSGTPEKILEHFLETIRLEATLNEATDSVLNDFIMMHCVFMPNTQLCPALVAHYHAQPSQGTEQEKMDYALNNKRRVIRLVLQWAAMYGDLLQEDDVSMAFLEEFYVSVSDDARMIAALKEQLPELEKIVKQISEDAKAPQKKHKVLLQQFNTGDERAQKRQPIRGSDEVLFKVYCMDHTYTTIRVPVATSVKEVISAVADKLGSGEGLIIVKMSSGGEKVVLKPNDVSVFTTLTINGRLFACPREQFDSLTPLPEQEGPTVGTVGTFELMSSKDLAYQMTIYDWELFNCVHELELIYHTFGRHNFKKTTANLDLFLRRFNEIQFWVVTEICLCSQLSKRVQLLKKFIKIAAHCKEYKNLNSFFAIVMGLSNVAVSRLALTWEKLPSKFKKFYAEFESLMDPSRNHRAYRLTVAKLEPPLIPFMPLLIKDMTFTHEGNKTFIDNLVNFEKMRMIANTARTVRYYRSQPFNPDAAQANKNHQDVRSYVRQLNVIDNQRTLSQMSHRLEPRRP
Rap guanine nucleotide exchange factor 3 (Homo sapiens), sequence (O95398 whole entry, looked up): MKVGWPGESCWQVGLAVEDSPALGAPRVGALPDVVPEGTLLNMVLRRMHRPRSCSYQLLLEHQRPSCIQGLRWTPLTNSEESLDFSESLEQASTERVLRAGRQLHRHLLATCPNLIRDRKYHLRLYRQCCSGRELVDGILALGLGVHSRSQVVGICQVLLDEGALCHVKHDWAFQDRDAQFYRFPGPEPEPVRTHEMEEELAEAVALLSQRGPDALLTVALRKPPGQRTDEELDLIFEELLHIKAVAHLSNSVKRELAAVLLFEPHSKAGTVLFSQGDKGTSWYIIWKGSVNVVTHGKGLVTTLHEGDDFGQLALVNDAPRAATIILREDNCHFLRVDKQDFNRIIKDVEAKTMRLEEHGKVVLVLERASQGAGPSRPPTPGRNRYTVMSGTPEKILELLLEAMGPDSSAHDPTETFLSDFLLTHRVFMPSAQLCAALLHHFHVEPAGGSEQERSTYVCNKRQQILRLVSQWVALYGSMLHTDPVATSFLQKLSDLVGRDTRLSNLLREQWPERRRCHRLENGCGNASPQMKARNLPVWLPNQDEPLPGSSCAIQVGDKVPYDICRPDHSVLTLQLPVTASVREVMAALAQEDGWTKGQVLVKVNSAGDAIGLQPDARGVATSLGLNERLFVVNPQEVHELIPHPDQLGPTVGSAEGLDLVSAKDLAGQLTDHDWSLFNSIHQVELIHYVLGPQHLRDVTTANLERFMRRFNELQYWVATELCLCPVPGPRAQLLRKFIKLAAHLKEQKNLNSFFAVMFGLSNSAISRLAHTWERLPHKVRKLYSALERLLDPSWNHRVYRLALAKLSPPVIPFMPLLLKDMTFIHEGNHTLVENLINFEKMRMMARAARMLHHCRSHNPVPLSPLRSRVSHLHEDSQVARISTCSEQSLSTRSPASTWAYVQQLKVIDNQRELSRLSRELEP

O=C(CC1C[C@H](C(=O)N2CCCCC2)[C@@]2(CCc3ccccc3)c3[nH]c4ccccc4c3CCN2C1=O)NCCCn1ccnc1 (stereo partly drawn)
inactive: all assays above

Cc1ccc2c(CC(=O)OCc3cc(=O)n4c(n3)sc3ccccc34)coc2c1
inactive: all assays above

Cn1c(N)c(C(=O)COC(=O)Cc2ccc(Cl)c(Cl)c2)c(=O)n(C)c1=O
inactive: all assays above

Cc1ccc(C2CC(c3cccs3)=NN2C(=O)CSc2nc(=O)n3cc(C)ccc3n2)cc1 (stereo not drawn)
inactive: all assays above

NS(=O)(=O)c1ccc(N/N=C/c2ccc(C(=O)O)cc2)c([N+](=O)[O-])c1
inactive: all assays above

CCCOP(=O)(OCCC)C(Nc1cccc(C(F)(F)F)c1)c1ccc(C)cc1 (stereo not drawn)
inactive: [1] | [2] | [4]
